Assay in all cases: DAPPL (digital affinity profiling via proximity ligation, sequencing); 10 mM Tris-HCl pH 7.5, 50 mM NaCl, 1 mM DTT, 4% glycerol, room temperature, 30 min; GST-TFs on glutathione beads, 16-mer random dsDNA library, 0.1% formaldehyde crosslink after washing; high values mean tight binding
For one test, the target named is T1, FLI1 (Homo sapiens, UniProt Q01543 1-452).
T1 sequence: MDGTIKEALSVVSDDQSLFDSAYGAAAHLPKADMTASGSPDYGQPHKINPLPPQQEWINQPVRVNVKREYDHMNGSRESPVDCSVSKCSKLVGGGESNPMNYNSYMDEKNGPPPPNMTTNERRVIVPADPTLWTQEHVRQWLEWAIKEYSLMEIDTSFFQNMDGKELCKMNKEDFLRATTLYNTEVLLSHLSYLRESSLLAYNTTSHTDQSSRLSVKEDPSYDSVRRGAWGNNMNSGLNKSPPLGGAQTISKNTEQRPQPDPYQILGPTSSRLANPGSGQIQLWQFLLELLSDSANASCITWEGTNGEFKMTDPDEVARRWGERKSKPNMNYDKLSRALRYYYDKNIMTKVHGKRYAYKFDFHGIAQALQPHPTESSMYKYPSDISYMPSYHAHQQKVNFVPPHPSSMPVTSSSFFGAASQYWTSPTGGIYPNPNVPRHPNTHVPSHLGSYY
To be noted: protein: recombinant; tags: N-terminal GST; dsDNA, one strand shown. In a few lines: (§1)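 In yeast, human transcription factors were expressed with a GST fusion, then pulled down on glutathione beads and given DNA barcodes. Pooled with a tag-only sample, they were exposed to 200 nmole of a 16-mer random double-stranded DNA library (Tris/NaCl/DTT/glycerol buffer, room temperature, 30 min), washed, crosslinked with 0.1% formaldehyde, proximity-ligated using BsaI/T4 ligase for 1 h at 37 °C, PCR-amplified and read on an Illumina NextSeq500. Each hexamer's frequency of reads for a factor, divided by the matching frequency for the tag-only sample, gives the binding signal.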

Another test deals with T2, ELK1 (Homo sapiens, UniProt P19419 1-428).
T2 sequence: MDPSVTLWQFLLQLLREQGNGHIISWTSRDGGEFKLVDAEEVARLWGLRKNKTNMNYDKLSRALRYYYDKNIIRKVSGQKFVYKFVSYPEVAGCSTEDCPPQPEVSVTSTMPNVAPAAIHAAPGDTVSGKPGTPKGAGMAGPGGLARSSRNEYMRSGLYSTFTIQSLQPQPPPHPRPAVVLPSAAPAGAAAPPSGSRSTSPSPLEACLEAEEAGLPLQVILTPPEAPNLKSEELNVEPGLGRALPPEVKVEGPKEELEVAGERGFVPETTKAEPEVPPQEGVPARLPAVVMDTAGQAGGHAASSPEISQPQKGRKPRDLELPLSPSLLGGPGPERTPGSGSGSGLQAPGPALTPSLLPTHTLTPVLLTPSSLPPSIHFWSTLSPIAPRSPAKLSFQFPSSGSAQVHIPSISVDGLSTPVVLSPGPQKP
To be noted: protein: recombinant; tags: N-terminal GST; dsDNA, one strand shown. In a few lines:
as §1

Another test addresses T3, GABPA (Homo sapiens, UniProt Q06546 1-454).
T3 sequence: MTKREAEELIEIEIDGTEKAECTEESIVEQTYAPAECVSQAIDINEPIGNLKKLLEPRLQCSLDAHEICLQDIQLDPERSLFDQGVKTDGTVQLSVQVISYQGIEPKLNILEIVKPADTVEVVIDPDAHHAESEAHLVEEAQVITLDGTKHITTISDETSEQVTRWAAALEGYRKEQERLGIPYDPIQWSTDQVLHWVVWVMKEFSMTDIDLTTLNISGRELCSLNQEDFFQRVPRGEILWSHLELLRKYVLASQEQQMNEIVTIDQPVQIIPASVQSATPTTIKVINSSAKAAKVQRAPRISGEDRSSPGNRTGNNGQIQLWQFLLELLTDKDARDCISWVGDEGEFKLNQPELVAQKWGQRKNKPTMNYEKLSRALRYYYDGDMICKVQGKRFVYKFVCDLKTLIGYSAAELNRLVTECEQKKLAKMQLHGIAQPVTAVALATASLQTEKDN
To be noted: protein: recombinant; tags: N-terminal GST; dsDNA, one strand shown. In a few lines: as §1

A further test concerns the target T4, ERG (Homo sapiens, UniProt P11308 1-479).
T4 sequence: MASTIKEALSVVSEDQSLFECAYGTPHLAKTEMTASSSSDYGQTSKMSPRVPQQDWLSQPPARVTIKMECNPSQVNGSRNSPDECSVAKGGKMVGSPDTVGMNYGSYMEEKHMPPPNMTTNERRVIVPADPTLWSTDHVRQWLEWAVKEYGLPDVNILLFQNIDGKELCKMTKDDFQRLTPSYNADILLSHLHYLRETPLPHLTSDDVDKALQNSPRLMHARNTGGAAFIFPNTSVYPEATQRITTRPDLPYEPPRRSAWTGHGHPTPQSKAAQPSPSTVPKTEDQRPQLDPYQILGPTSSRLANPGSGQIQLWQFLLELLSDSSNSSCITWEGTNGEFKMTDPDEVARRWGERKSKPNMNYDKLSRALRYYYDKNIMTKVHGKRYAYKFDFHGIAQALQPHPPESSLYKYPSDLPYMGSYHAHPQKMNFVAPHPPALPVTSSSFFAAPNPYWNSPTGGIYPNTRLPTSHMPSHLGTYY
The settings on record: protein: recombinant; tags: N-terminal GST; dsDNA, one strand shown. In a few lines: as §1

The target of another test is ELF1 (Homo sapiens, UniProt P32519 1-619). To be noted: protein: recombinant; tags: N-terminal GST; dsDNA, one strand shown. In a few lines:
as §1

A further test concerns the target T5, EHF (Homo sapiens, UniProt Q9NZC4 1-300).
T5 sequence: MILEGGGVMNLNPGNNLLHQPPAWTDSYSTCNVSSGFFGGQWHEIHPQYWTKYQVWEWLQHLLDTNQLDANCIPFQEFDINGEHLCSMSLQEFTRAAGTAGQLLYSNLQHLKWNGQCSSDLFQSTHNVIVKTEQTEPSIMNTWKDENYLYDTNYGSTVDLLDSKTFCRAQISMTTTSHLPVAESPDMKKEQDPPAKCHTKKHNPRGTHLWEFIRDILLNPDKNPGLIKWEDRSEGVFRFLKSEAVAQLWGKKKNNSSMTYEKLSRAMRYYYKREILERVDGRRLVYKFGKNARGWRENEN
The settings on record: protein: recombinant; tags: N-terminal GST; dsDNA, one strand shown. In a few lines:
as §1

A further test has as its target SPI1 (Homo sapiens, UniProt P17947 1-270). To be noted: protein: recombinant; tags: N-terminal GST; dsDNA, one strand shown. In a few lines:
as §1

The target in another test is SPIB (Homo sapiens, UniProt Q01892 1-262). The settings on record: protein: recombinant; tags: N-terminal GST; dsDNA, one strand shown. In a few lines: as §1
The target in the next test is T6, ELK3 (Homo sapiens, UniProt P41970 1-407).
T6 sequence: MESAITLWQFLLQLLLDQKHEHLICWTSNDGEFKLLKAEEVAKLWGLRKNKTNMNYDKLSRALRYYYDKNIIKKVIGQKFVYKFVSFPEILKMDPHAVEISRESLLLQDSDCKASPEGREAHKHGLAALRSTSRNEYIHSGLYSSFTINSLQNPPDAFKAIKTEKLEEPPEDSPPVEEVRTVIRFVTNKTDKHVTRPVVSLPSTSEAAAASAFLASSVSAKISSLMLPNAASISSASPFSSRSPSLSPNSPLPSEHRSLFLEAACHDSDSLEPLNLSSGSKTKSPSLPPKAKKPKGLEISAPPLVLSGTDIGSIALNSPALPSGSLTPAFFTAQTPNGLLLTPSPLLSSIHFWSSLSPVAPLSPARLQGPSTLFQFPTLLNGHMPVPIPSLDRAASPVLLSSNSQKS
To be noted: protein: recombinant; tags: N-terminal GST; dsDNA, one strand shown. In a few lines: as §1

In a further test the target is T7, FEV (Homo sapiens, UniProt Q99581 1-238).
T7 sequence: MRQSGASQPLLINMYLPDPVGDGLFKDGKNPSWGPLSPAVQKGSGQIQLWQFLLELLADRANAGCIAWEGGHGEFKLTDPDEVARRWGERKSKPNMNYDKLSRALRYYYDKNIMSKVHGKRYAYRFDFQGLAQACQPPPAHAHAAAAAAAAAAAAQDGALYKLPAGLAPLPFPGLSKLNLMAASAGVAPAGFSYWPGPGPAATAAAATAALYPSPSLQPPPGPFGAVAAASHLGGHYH
The settings on record: protein: recombinant; tags: N-terminal GST; dsDNA, one strand shown. In a few lines: as §1

Another test has as its target ETV5 (Homo sapiens, UniProt P41161 1-510). The settings on record: protein: recombinant; tags: N-terminal GST; dsDNA, one strand shown. In a few lines:
as §1

Another test has as its target HSF1 (Homo sapiens, UniProt Q00613 1-529). The settings on record: protein: recombinant; tags: N-terminal GST; chain copies: 3; dsDNA, one strand shown. In a few lines:
as §1

For a further test, the target named is T8, SPIC (Homo sapiens, UniProt Q8N5J4 1-248).
T8 sequence: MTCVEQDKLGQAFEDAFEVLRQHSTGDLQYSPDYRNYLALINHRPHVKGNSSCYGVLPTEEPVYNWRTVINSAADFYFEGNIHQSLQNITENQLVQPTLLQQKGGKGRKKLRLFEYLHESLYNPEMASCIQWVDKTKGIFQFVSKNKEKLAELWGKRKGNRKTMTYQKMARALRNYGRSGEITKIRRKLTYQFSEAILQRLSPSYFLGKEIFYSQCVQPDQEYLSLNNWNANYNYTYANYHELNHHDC
To be noted: protein: recombinant; tags: N-terminal GST; dsDNA, one strand shown. In a few lines:
as §1

A further test has as its target ELF4 (Homo sapiens, UniProt Q99607 1-663). The settings on record: protein: recombinant; tags: N-terminal GST; dsDNA, one strand shown. In a few lines:
as §1

A further test concerns the target T9, ELK4 (Homo sapiens, UniProt P28324-2 1-405).
T9 sequence: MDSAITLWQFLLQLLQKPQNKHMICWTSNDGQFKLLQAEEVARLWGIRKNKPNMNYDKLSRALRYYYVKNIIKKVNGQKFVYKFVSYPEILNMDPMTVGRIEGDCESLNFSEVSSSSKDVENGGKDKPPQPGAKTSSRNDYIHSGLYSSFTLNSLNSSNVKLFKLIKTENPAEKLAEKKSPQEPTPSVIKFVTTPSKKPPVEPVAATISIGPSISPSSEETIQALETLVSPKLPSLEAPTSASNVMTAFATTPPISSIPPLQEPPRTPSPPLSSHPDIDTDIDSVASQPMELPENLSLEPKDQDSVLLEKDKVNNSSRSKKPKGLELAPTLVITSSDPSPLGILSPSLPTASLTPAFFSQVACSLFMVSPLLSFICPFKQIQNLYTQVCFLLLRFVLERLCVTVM
The settings on record: protein: recombinant; tags: N-terminal GST; dsDNA, one strand shown. In a few lines:
as §1

In the next test the target is T10, ETV2 (Homo sapiens, UniProt O00321 1-342).
T10 sequence: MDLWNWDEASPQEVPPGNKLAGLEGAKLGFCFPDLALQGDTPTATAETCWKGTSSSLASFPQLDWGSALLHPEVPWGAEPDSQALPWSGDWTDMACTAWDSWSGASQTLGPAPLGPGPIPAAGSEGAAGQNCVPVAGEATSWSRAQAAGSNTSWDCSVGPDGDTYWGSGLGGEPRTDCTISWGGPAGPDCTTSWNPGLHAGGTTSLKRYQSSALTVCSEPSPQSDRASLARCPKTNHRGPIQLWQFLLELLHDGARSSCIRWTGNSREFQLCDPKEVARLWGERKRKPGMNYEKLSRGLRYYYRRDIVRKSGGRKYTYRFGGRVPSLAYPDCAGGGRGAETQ
To be noted: protein: recombinant; tags: N-terminal GST; dsDNA, one strand shown. In a few lines:
as §1

A further test addresses T11, ELF3 (Homo sapiens, UniProt P78545 1-371).
T11 sequence: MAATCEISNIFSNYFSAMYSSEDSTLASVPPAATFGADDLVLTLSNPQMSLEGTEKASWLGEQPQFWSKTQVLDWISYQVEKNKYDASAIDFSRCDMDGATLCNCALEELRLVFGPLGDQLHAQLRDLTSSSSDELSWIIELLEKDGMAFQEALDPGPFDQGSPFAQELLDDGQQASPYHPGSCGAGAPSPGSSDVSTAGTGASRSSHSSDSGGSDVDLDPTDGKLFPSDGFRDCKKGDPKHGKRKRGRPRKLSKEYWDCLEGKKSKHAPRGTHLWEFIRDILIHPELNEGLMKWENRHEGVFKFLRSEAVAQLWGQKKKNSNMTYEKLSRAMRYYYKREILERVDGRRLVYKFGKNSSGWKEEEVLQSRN
The settings on record: protein: recombinant; tags: N-terminal GST; dsDNA, one strand shown. In a few lines:
as §1

The target of the next test is CRX (Homo sapiens, UniProt O43186 1-299). The settings on record: protein: recombinant; tags: N-terminal GST; dsDNA, one strand shown. In a few lines: as §1
The next test has as its target ETV1 (Homo sapiens, UniProt P50549 1-477). To be noted: protein: recombinant; tags: N-terminal GST; dsDNA, one strand shown. In a few lines:
as §1

These results are taken from paper PMC7862700, “An all-to-all approach to the identification of sequence-specific readers for epigenetic DNA modifications on cytosine”.

Sequence of ETV1 (P50549 whole entry): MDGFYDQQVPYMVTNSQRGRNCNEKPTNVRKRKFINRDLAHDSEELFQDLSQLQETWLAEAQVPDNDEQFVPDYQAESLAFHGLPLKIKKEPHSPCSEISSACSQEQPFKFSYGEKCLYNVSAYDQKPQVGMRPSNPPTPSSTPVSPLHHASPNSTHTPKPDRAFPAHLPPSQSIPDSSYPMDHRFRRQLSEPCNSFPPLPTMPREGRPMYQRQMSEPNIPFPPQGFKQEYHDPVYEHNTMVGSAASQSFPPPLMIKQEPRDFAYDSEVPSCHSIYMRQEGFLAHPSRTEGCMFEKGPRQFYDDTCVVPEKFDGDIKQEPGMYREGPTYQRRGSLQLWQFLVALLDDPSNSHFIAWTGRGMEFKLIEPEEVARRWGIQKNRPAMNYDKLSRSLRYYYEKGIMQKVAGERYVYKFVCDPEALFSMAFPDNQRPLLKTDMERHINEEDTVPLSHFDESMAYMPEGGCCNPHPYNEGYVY
Sequence of ELF4 (Q99607 whole entry): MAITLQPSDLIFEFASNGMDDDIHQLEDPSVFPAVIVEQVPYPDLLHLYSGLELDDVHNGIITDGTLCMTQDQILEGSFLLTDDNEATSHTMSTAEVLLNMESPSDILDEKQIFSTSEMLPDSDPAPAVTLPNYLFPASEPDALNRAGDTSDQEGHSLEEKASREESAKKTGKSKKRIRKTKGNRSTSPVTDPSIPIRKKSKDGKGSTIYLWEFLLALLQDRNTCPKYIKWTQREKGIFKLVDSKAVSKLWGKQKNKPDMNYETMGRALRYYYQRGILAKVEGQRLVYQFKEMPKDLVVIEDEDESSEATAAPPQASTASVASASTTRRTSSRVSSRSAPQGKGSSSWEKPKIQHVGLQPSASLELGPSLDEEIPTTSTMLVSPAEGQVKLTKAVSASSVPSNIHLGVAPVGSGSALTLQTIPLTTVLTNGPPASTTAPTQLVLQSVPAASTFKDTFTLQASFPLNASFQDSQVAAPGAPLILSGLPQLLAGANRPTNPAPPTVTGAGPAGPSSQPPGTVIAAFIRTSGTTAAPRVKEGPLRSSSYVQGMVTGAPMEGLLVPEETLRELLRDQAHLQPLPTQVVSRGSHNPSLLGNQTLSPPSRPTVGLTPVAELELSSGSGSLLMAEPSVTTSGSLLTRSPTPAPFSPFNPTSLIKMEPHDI
Sequence of ETV5 (P41161 whole entry): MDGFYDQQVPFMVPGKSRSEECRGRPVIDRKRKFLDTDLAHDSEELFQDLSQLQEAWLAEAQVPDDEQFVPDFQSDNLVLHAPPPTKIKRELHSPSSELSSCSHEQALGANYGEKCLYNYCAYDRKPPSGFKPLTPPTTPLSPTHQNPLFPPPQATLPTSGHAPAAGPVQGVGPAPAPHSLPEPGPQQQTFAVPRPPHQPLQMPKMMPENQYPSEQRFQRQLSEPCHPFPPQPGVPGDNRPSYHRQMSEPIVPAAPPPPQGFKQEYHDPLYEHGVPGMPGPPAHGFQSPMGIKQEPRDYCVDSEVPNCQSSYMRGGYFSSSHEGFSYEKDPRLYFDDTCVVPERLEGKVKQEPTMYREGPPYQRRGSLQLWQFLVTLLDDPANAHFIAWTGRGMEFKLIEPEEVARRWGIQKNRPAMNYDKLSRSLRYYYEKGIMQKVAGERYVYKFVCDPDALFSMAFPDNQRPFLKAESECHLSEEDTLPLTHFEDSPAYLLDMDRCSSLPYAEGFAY
Sequence of SPIB (Q01892 whole entry): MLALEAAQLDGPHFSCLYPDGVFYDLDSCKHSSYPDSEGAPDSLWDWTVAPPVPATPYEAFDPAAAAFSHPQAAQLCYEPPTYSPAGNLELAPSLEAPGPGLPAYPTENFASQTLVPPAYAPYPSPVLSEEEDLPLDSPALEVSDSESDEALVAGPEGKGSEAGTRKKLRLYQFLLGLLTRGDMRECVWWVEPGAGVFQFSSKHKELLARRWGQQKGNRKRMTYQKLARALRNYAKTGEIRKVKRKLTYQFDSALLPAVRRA
Sequence of CRX (O43186 whole entry): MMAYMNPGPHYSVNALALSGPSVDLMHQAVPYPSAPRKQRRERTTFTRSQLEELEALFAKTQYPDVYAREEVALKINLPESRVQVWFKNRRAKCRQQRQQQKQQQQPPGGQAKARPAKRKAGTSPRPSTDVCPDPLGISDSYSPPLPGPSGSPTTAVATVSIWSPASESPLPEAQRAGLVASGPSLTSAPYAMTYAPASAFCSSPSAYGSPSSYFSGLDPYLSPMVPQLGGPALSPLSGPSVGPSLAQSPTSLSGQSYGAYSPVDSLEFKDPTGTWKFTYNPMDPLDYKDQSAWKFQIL
Sequence of ELF1 (P32519 whole entry): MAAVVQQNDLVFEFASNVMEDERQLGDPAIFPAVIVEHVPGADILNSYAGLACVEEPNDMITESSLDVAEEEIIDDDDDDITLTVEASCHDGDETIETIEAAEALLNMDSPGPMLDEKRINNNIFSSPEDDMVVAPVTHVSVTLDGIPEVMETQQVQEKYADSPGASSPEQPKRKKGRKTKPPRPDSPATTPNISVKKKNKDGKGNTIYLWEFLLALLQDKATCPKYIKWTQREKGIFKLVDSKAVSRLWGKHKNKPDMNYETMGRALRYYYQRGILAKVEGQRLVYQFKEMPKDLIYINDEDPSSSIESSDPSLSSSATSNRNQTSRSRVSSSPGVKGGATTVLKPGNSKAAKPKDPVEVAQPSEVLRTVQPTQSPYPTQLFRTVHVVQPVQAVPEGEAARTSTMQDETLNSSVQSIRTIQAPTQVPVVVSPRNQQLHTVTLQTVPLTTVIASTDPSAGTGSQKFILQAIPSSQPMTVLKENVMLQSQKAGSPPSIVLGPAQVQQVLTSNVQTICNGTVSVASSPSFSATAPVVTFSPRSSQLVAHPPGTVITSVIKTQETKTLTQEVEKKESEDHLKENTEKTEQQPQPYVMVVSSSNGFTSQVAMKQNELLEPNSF
Sequence of HSF1 (Q00613 whole entry): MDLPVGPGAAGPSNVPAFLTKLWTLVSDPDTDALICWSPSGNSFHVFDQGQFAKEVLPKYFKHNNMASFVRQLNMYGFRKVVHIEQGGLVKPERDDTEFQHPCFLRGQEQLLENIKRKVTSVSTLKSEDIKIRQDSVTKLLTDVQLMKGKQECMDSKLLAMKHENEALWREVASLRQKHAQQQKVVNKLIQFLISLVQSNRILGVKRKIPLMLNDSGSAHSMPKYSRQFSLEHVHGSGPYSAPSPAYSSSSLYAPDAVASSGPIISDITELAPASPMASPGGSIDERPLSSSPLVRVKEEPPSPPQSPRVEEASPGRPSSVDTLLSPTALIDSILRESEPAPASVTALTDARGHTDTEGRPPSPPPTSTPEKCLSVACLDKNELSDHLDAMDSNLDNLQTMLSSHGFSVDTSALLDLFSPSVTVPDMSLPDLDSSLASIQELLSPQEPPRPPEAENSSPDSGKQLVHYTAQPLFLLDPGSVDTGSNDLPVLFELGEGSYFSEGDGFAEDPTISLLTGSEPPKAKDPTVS

Turning to TGACAA, the binding signal in the test with FLI1 is 1.18 fold enrichment (6-mer frequency, TF over GST control); with ELK1 it was 1.19 fold enrichment (6-mer frequency, TF over GST control); with GABPA, 1.32 fold enrichment (6-mer frequency, TF over GST control); with ERG, 1.28 fold enrichment (6-mer frequency, TF over GST control); in the test with ELF1, 1.38 fold enrichment (6-mer frequency, TF over GST control); with EHF it was 1.21 fold enrichment (6-mer frequency, TF over GST control). Further, the binding signal was 1.25 fold enrichment (6-mer frequency, TF over GST control) with SPI1; 1.14 fold enrichment (6-mer frequency, TF over GST control) with SPIB; 1.12 fold enrichment (6-mer frequency, TF over GST control) in the test with ELK3; 1.22 fold enrichment (6-mer frequency, TF over GST control) in the test with FEV; 1.22 fold enrichment (6-mer frequency, TF over GST control) with ETV5; 1.06 fold enrichment (6-mer frequency, TF over GST control) with HSF1. For the same sequence, the binding signal in the test with SPIC was 1.11 fold enrichment (6-mer frequency, TF over GST control); with ELF4, 1.26 fold enrichment (6-mer frequency, TF over GST control); with ELK4, 1.2 fold enrichment (6-mer frequency, TF over GST control); with ETV2, 1.14 fold enrichment (6-mer frequency, TF over GST control); with ELF3, 1.3 fold enrichment (6-mer frequency, TF over GST control); with CRX, 1.05 fold enrichment (6-mer frequency, TF over GST control). In the test with ETV1, the binding signal is 1.25 fold enrichment (6-mer frequency, TF over GST control).
